A selection follows. How many sequences the whole screen found active is unknown.
B1: il2ra_site2_3nfp_sap_21_mot_HHH_b1_06577_af2_000000152_0001_20_36_H_._HHH_b2_07686_0001_0000600063_0000001_0_0001 (protein)
chain: SSSSDEDEERVEKLIEEIERLLEEGDRDEAARLLLEATELAARINNDELARKLLELFLKIQSSSS
B2: il2ra_site2_3nfp_normal_mot_HHH_b1_03851_000000147_0001_21_38_H_._HHH_b1_04525_0001_0000600036_0000001_0 (protein)
chain: SSSSDEERREARELFEELQELLEENDKHAVFEVLMELFELAARTGDEEAARLVLEIYAQLRSSSS
B3: il2ra_site2_2erj_sap_10_mot_HHH_b1_08207_af2_000000250_0001_43_57_H_._HHH_b2_03076_0001_0000100015_0000001_0_0001 (protein)
chain: SSSSDWLHRLYELANRITELASRGNPEEAREVLEELQELAEEANSDNAKWVAEALEKHLNSSSSS
B4: il2ra_site2_3nfp_sap_16_mot_HHH_b1_03316_000000041_0001_39_56_H_._702997820559c2f17efcc64b63c1c749_0001_1_0001_0000200016_0000001_0_0001_af2pred_0001_1_af2pred_ … (protein)
chain: DSEKELFKEALEEGDPALIDAVALAIALAERGKPPEEIEKSVERWLRAQGVPPEEIEEILELLRK
B5: il2ra_site2_3nfp_normal_mot_HHH_b2_01406_000000272_0001_41_55_H_._HHH_b2_00362_0001_0000600032_0000001_0 (protein)
chain: SSSSSDEEEEELEERLEKALEEGDKHLAAQLAAELSELLARLNDPETAVRLAVKVLEFVLSSSSS
B6: il2ra_site2_3nfp_sap_26_mot_HHH_b1_07277_000000260_0001_23_39_H_._HHH_eva_0486_af2_0001_0000400016_0000001_0_0001 (protein)
chain: SAELARRIVELVRRGDPVAEALFALLADVAYKGDPELERLLEEALEALERGNPEEAEEIVRKALK
B7: il2ra_site1_2b5i_sap_17_mot_143f78fc0439b137266e145e81963a82_0001_1_af2_000000250_0001_37_51_H_._2548690152cc24afdf538b66510d0e06_0001_0001_0000200012_0000001_0 … (protein)
chain: SSSSDEKYDEVERLFKKALELRRAGKKEEAKEVLEEALKIAEEAKDEKLVEELKRFLELLSSSSS
B8: il2ra_site2_2erj_normal_mot_HHH_b1_00210_af2_000000043_0001_43_57_H_._HHH_b1_00702_0001_0000100006_0000001_0 (protein)
chain: SSSSDREEVEELLKELEEAYEEGDEEKFEELASRASVLIFQIGDFELWSELAELFAKLNKSSSSS
B9: il2ra_site1_2b5i_normal_mot_HHH_b1_08745_af2_000000166_0001_39_57_H_._HHH_b1_02799_0001_0000100008_0000001_0_af2pred_dldesign_0_af2pred (protein)
chain: SSSSSPEGKEVLRLLEEAEAALKAGDEAGARALLEKALEIAKKAKSNLFVKFVEAALKALESSSS
B10: il2ra_site1_1z92_sap_15_mot_HHH_b2_05498_000000253_0001_19_35_H_._HHH_b1_00069_0001_0001500068_0000001_0_0001_af2pred_0001_af2pred_1 (protein)
chain: SEEEEHIRELIEQIPDPELAEAIKKDFEQALERGIPPERVVRALLRAARLDGDPHAEELLEKALR
B11: il2ra_site1_2b5i_sap_11_mot_HHH_b1_06900_af2_000000048_0001_21_36_H_._a1725d017d863e7f4c76c21e96fab134_0001_1_af2_0001_0000100009_0000001_0_0001_af2pred_0001_af … (protein)
chain: SSSSSTLAQKAAELLEEANEADRNGDPEEARKLLEEAEKIAEEAGSKSLLRSIRVALEQLSSSSS
B12: il2ra_site1_1z92_sap_14_mot_HHH_b1_05862_af2_000000270_0001_22_38_H_._HHH_b1_06212_0001_0000200007_0000001_0_0001_af2pred_0001_af2pred_1 (protein)
chain: SSSSSDLEELIEEIARELAEENNDEDLREELEKAAERLKKLGTSHERARKILEKLVKAARSSSSS
B13: il2ra_site2_3nfp_normal_mot_HHH_b2_07840_000000026_0001_18_34_H_._HHH_b1_00954_0001_0000200021_0000001_0 (protein)
chain: SSSSDLEERLRELLEELEELVKEGDEERFREVAREVIQLVYENNDHEAFAKLADLLYLIESSSSS
B14: il2ra_site1_1z92_normal_mot_c9a8daa1dfea21d1414aecde54be4f54_0001_1_af2_000000024_0001_32_46_H_._15f70e71ac3214bf43105af5abf4654e_0001_1_af2_0001_0000300029_000 … (protein)
chain: DEEAARKDLEFALKQGIPPRSVVRAVLLALEHELGDPEEALEVIERAIKLLNDPELEEVVEKLKP
B15: il2ra_site1_2b5i_sap_21_mot_HHH_b2_08159_000000245_0001_1_21_H_._8ad9ac091cb40d3f9ee7ab2e9a3a3379_0001_0001_0000400039_0000001_0_0001_af2pred_0001_af2pred_1 (protein)
chain: SSSSSELLEEAFELLEEADELAKKGNDEEAEKVLREAEELLEKAGNPSLLRLVRAALRLTSSSSS
B16: il2ra_site2_3nfp_normal_mot_HHH_b1_05627_af2_000000038_0001_43_56_H_._HHH_b1_05526_af2_0001_0000100005_0000001_0 (protein)
chain: SSSSDKAEEYVRAAMEAARYALEDGNPEVARRSLELARQLAESLGNEELREEVEELLQELSSSSS
B17: il2ra_site2_2erj_sap_21_mot_HHH_b1_00069_af2_000000103_0001_1_18_H_._HHH_b1_05528_af2_0001_0000500009_0000001_0_0001_af2pred_0001_af2pred (protein)
chain: SSSSDEIRRLYELAEELDKLLLEGDEEKVEELLEELEQLARETNTPSAEKVVRAIEKSLESSSSS
B18: il2ra_site1_2b5i_sap_8_mot_HHH_b2_04131_000000150_0001_1_16_H_._HHH_b2_06569_af2_0001_0000100002_0000001_0_0001_af2pred_dldesign_0_af2pred (protein)
chain: SSSSSSAEEFVNEAIEKAKELKAAGRPDEARRLLKLALKRARKANDADLVARVEALLAELSSSSS
B19: il2ra_site1_1z92_normal_mot_6c2800a769814540b5b47941e710ff28_0001_af2_000000005_0001_35_49_H_._6228ca5b8b091676f337a4c0a06dbe92_0001_0003_0000300038_0000001_0 (protein)
chain: DEFLIEQLLRKIEAGNEESAERIIERLLKNAGIPPEEVERIVEELLKLLKDGDPEEARKLLREAP

molecular target: il2ra, P01589; assay: yeast display titration
Sequence (P01589 whole entry): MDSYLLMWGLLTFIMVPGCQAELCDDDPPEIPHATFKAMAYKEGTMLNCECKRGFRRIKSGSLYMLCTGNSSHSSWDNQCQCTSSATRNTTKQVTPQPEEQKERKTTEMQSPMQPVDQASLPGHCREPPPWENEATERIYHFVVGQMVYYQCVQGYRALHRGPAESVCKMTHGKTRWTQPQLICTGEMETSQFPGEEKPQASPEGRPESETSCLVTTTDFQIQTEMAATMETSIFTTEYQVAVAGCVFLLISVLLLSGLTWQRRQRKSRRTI

Apparent Kd, inactive:
B1 no binding seen
B2 no binding seen
B3 no binding seen
B4 no binding seen
B5 no binding seen
B6 no binding seen
B7 no binding seen
B8 no binding seen
B9 no binding seen
B10 no binding seen
B11 no binding seen
B12 no binding seen
B13 no binding seen
B14 no binding seen
B15 no binding seen
B16 no binding seen
B17 no binding seen
B18 no binding seen
B19 no binding seen

— PMC10163288
